{"source": "PubChem BioAssay (NCI)", "note": "The panel holds about 83,000 compounds, 20% with a hit somewhere; the sample as a whole holds those more often.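 The test compound was applied at a single concentration to cells in 96-well plates for 48 hours, and percent growth was recorded.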 Activity calls are given as the source filed them."}
{"tested_on": "HT29 colon", "assay": "NCI-60 one-dose screen, 48 h (100 = growth as untreated, 0 = no growth, -100 = all killed)", "settings": "10 µM unless noted", "procedure": "Growth inhibition of the HT29 human tumor cell line is measured as a screen for anti-cancer activity. Cells are grown in 96 well plates and exposed to the test compound for 48 hours. Compounds are tested at a single concentration, which is 10^-5 M for most compounds. The reported endpoint is percent growth (GI% or GIPRCNT), where numbers from 0 - 100% represent growth inhibition, and numbers from -100% - 0 represent cell death. For example, a value of 40 represents 60% growth inhibition. A value of 0 means no net growth occurred over the course of the experiment. A value of -40 indicates 40% of cells at the beginning of the experiment died by the end of the experiment. A value of -100 means all cells are dead at the end of the experiment.\nNCI-60 Human Tumor Cell Lines Screen was performed using the standard one-dose NCI protocol, which is described in more detail at https://dtp.cancer.gov/discovery_development/nci-60/default.htm.\nCompounds with GIPRCNT values below 10 were considered active. Activity score was based on GIPRCNT using the following formula: […]\nScore is 0 for GIPRCNT values of 100 or above, 50 for GIPRCNT values of 0, and 100 for GIPRCNT values of -100."}
{"smiles": "CC1Cc2c(ncn3c(-c4ccc(F)cc4)nnc23)N(C)c2ccccc21", "note": "(stereo not given)", "growth": "18.3% (inactive)"}
{"smiles": "C#Cc1cccc(NC(=O)c2ccc(NC(=O)C=C)cc2)c1", "growth": "44% [8.25 µM] (inactive)"}
{"smiles": "Clc1ccc(C(/C=C/c2sc(Cl)nc2Cl)=N/Nc2cc(Cl)cc(Cl)c2)cc1", "growth": "103% (inactive)"}
{"smiles": "NS(=O)(=O)c1ccc(N=Nc2ccc(-c3nn4cc(-c5ccccc5)nc4s3)cc2)cc1", "growth": "99.1% (inactive)"}
{"smiles": "COc1ccc(CN2c3ccccc3CCc3ccccc32)cc1F", "growth": "1.59% (active)"}
{"smiles": "O=C(Nc1ccc(F)cc1F)c1cc(F)ccc1O", "growth": "93.4% (inactive)"}
{"smiles": "COc1ccc(-c2cc(-c3cc(OC)c(OC)c(OC)c3)nc(N3CCOCC3)c2C#N)cc1", "growth": "76.1% (inactive)"}
{"smiles": "Brc1c[n+](Cc2ccc3ccccc3c2)cn1Cc1ccc2ccccc2c1", "growth": "7.66% (active)"}
{"smiles": "O=S(=O)(Nc1ccc(-c2nc(-c3cccc(OCCN4CCOCC4)c3)c(-c3ccnc(Br)c3)[nH]2)cc1)c1ccccc1", "growth": "2.67% (active)"}
{"smiles": "Cc1cccc2c(=O)c3c(sc12)c(NCc1ccccc1)nc1ccccc13", "growth": "83.4% (inactive)"}
{"smiles": "CCOc1ccc2nc(SCc3nc4n(n3)S(=O)(=O)c3ccccc3N4C)sc2c1", "growth": "62.3% (inactive)"}
{"smiles": "CCN(CC)CCCNc1nc2ccccc2c2c(=O)c3cc(Cl)ccc3sc12", "growth": "11.7% (inactive)"}
{"smiles": "C[C@]12CC[C@@H]3c4cc(OC(F)F)c(OS(N)(=O)=O)cc4CC[C@H]3[C@@H]1CC[C@@H]2OS(N)(=O)=O", "growth": "106% (inactive)"}
{"smiles": "COc1ccc(C2=Nn3c(nnc3-c3cc(Cl)cc(Cl)c3Cl)SC2)cc1", "growth": "-28.8% (active)"}
{"smiles": "O=C(N/N=C/[C@H](O)[C@@H](O)[C@@H](O)[C@H](O)CO)c1ccc(NC(=O)c2cccnc2)cc1", "growth": "111% (inactive)"}
{"smiles": "NC1CCN(c2nc(Nc3cccc(C(F)(F)F)c3)c3c(=O)[nH]ccc3n2)CC1", "growth": "-16.3% (active)"}
{"smiles": "O=[N+]([O-])c1ccc(Cl)c(-c2cc(CCCCO)on2)c1", "growth": "103% (inactive)"}
{"smiles": "Cc1nc2ccccc2c(/C=C/c2ccc(Cl)cc2)c1C(=O)/C=C/c1ccc(C(F)(F)F)cc1", "growth": "3.52% (active)"}
{"smiles": "Cc1nc2cnc(N)c(C#Cc3cncc(C(=O)Nc4ccc(CN5CCN(C)CC5)c(C(F)(F)F)c4)c3)c2nc1C", "growth": "7.18% (active)"}
{"smiles": "O=C(N/N=C/c1ccc(Cl)cc1)c1ccc(C(F)(F)F)nc1Nc1cccc(C(F)(F)F)c1", "growth": "16.1% (inactive)"}
{"smiles": "CNc1ccc(Nc2cccc(C)c2)c2c1C(=O)c1ccccc1C2=O", "growth": "96.6% (inactive)"}
{"smiles": "COc1ccc(N2C(=O)C(Oc3ccccc3)C2c2ccc(C)cc2)cc1", "note": "(stereo not given)", "growth": "97.8% (inactive)"}
{"smiles": "CCOC(=O)/C=C1\\S/C(=N\\Nc2ccc([N+](=O)[O-])cc2[N+](=O)[O-])N(Cc2ccccc2)C1=O", "growth": "85.9% (inactive)"}
{"smiles": "N#C/C(=C\\c1ccc(F)cc1)n1nc2cccc(F)c2n1", "growth": "25.6% (inactive)"}
{"smiles": "Cc1nn(-c2ccccc2)c(-n2ccnc2)c1/C=N/Nc1nc(-c2ccc(F)cc2)cs1", "growth": "81.2% (inactive)"}
{"smiles": "Cc1c(C(=O)N[C@@H](Cc2ccccc2)C(=O)C(=O)NCc2ccc(F)cc2)[nH]c2ccccc2c1=O", "growth": "101% (inactive)"}
{"smiles": "CN1CCN(Cc2ccc(NC(=O)c3cncc(C#Cc4cnccc4C#N)c3)cc2C(F)(F)F)CC1", "growth": "27.5% (inactive)"}
{"smiles": "O=C(O)CCC(=O)Nc1nnc(-c2ccccc2)s1", "growth": "106% (inactive)"}
{"smiles": "O=c1n(Cc2ccc3ccccc3c2)ccn1Cc1ccc2ccccc2c1", "growth": "77.1% (inactive)"}
{"smiles": "CCOC(=O)Nc1ccc(-c2nc(-c3cccc(OCCN4CCOCC4)c3)c(-c3ccnc(Br)c3)[nH]2)cc1", "growth": "8.48% (active)"}
{"smiles": "COc1cc(C)c(Cc2cnc(N)nc2N)cc1OC", "growth": "109% (inactive)"}
{"smiles": "C/C=C(\\C)C(=O)N[C@H]1[C@@H](OC(C)=O)C[C@]2(C)C3CC[C@@]4(C)C(CC[C@@H]4C(C)N(C)C)C3CCC2[C@H]1O", "note": "(stereo not given in full)", "growth": "11.3% (inactive)"}
{"smiles": "CCc1ccc(Oc2c(-c3ccc(OCCc4cccc(C(F)(F)F)c4)cc3O)n[nH]c2C(F)(F)F)cc1", "growth": "86.1% (inactive)"}
{"smiles": "Fc1cc(-c2nnc3sc(-c4ccc(Cl)cc4Cl)nn23)c(Cl)cc1Cl", "growth": "72.1% (inactive)"}
{"smiles": "CCCCCCCCCCCCCCCCCC1OCC(COC(=O)O[C@]2(CC)C(=O)OCc3c2cc2n(c3=O)Cc3cc4ccccc4nc3-2)O1", "note": "(stereo not given in full)", "growth": "79.6% (inactive)"}
{"smiles": "COc1ccc(-c2nn(C(=O)c3cc(OC)c(OC)c(OC)c3)c3cc(N)ccc23)cc1", "growth": "0.136% (active)"}
{"smiles": "CCCCCCn1c(-c2ccc(C(=O)O/N=C(\\N)c3ccc4c(c3)OCO4)cc2)nc(-c2ccccc2)c1-c1ccccc1", "growth": "36.3% (inactive)"}
{"smiles": "COc1ccc2sc3c(NCCCNCCO)nc4ccccc4c3c(=O)c2c1", "growth": "-39.2% (active)"}
{"smiles": "O=C(Cc1ccc2c(c1)OCCO2)Nc1nc2ccc(F)cc2s1", "growth": "105% (inactive)"}
{"smiles": "COc1ccc(CNC(=O)[C@H](O)[C@@H](N)Cc2ccccc2)cc1", "growth": "103% (inactive)"}
